# Bioassay records as filed in PubChem BioAssay.
# DAX1 inh-1: inhibits human nuclear receptor DAX1; HEK293 Gal4-DAX1 luciferase reporter, luminescence; hit rate 0.99% among 340,000; P51843; inhibition, % at 6.75 µM; AID 504766;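 active = inhibition above the mean over all tested compounds plus 3 SD, cut at about 4.2% in these data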;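 note: 0% = DAX1-transfected cells with DMSO and 100% = empty-vector control cells with DMSO; inhibition shows as a rise in luminescence from relieved DAX1 repression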
# AHR act: human AHR activation; hit rate 2.5% among 320,000; activation, % at 5 µM; P35869; AID 2796; AHR-responsive luciferase reporter cells, luminescence; in the data active = activation above about 47%;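 note: 0% = vehicle wells and 100% = reference agonist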
# Target sequence (P35869 whole entry, looked up): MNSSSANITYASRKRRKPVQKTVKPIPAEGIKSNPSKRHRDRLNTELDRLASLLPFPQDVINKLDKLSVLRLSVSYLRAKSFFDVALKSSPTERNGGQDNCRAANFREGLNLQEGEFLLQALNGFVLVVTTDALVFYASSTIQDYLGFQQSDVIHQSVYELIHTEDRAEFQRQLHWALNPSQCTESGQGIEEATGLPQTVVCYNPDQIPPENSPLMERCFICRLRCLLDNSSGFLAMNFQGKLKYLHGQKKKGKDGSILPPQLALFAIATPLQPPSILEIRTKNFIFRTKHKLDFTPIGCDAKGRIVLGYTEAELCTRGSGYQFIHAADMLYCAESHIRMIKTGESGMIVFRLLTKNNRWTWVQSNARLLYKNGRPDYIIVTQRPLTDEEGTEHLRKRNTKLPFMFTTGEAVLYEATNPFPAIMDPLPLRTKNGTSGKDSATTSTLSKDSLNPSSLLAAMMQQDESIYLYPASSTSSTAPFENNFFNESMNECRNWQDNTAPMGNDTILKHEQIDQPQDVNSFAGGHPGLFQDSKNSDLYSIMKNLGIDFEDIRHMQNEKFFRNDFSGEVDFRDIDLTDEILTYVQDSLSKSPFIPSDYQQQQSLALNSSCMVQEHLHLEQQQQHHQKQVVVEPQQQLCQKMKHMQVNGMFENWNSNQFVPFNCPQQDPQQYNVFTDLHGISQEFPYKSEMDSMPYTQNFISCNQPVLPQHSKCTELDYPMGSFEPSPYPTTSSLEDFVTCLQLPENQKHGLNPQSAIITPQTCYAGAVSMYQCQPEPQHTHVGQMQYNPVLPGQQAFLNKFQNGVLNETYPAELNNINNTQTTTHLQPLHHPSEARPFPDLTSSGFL
# hcDAF-12 act: H. contortus DAF-12 activation, primary screen; HEK293 hcDAF-12 lit1-tk-luc reporter, luminescence; 0% DMSO, 100% Δ7-dafachronic acid; activation, % at 6.8 µM; hit rate 1.4% among 370,000; AID 652067;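 active = activation above the mean of all tested compounds plus 3 SD, cut at about 5.5% in these data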;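 note: 100% = response to 3 µM Δ7-dafachronic acid high control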
# DAX1 inh-2: DAX1 (NR0B1) inhibition, primary screen; AID 652010; hit rate 1.1% among 370,000; inhibition, % at 6.8 µM; HEK293T StAR-luciferase reporter, SF-1/DAX-1 repression relief;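 active = inhibition above the mean over all tested compounds plus 3 SD, cut at about 3.6% in these data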;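 note: 0% = DAX-1 cells with DMSO and 100% = cells lacking DAX-1 with DMSO; higher inhibition means more luminescence from relief of DAX-1 repression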
# ssDAF12 agonist: activates DAF-12 receptor from parasite S. stercoralis; HEK293 ssDAF-12/GRIP1 lit1-tk-luc reporter, luminescence; % of 3 µM dafachronic acid response; activation, % at 6.8 µM; hit rate 1% among 370,000;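 active = activation above the mean over all tested compounds plus 3 SD, cut at about 0.9% in these data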;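 note: 0% = DMSO-only wells and 100% = 3 µM delta7-dafachronic acid wells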
# hgDAF12 agonist: agonists of H. glycines DAF-12 nuclear receptor; HEK293 GAL4-hgDAF12 UAS-luciferase reporter, agonist luminescence; normalized to butyrate control; activation, % at 6.8 µM; hit rate 1.8% among 370,000; AID 687014;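 active = activation above a cutoff set at the mean of all screened compounds plus 3 SD, cut at about 10% in these data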;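 note: 0% = DMSO wells and 100% = sodium butyrate wells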
# * hit, by the source's call; . = no result given. Compounds with a hit are over-represented: about 5.7% of the library has one in this group of screens.
SMILES,DAX1 inh-1,AHR act,hcDAF-12 act,DAX1 inh-2,ssDAF12 agonist,hgDAF12 agonist
COCC(C)NC(=O)c1oc2c(c1C)C1(CCC2)SCCS1 (stereo not drawn),-1,11,-2,0,-2,0
CCC1(c2ccccc2)NC(=O)N(CC(=O)Nc2ccc(S(N)(=O)=O)cc2)C1=O (stereo not drawn),1,-1,0,0,-1,-1
COC(=O)c1n[nH]c2ccccc12,0,28,6.2*,1,1.0*,2
COc1ccc(N2C(=O)C3CCCN3C2=S)cc1 (stereo not drawn),1,-2,-1,0,-1,-2
COc1ccc(C(=O)Nc2ccc3ccccc3c2)cc1OC,2,2,2,2,0,12*
C=C1CCC(C)C(C)(CCC2=CCOC2=O)C/C=C\C=C/1C(=O)O (stereo not drawn),2,0,-1,1,-1,0
CN(C(=O)c1cc(C(=O)N(C)c2ccccc2)cc([N+](=O)[O-])c1)c1ccccc1,4.3*,2,-3,-1,-2,0
O=C(Cc1ccc(Br)cc1)c1ccc(O)cc1O,2,1,1,1,-1,9
CCC(=O)Nc1ccc(-c2nn3c(C)nnc3s2)cc1C,0,54*,2,1,-1,4
CCc1nc(SC)[nH]c(=O)c1C,0,0,2,0,0,0
OCCCCC#Cc1c(-c2ccsc2)sc2ccccc12,0,49*,-2,0,-1,1
Oc1ccc(/C=N/Nc2ccc3ccccc3c2)c(O)c1,0,61*,5,2,1,4
CCOc1ccc2[nH]c3c(N4CCN(C(=O)c5ccco5)CC4)ncnc3c2c1,.,24,-2,-1,-1,-2
Cc1ccc(/C=N/Nc2cn[nH]c(=O)n2)o1,-1,22,3,2,0,9
CC(C)C[C@H]1COc2cc(NCCCN3CCOCC3)ccc2S(=O)(=O)N1,.,.,1,0,-1,1
O=C(Nc1ccc(-c2cscn2)cc1)C1CCCN(Cc2ccccc2)C1 (stereo not drawn),0,16,-3,2,-1,4
O=C(c1cccn2c(=O)c3cc(Cl)ccc3nc12)N1CCN(Cc2ccc3c(c2)OCO3)CC1,0,70*,1,-1,-1,-3
CN(Cc1ccccc1)c1nc(N)c([N+](=O)[O-])c(Nc2cccc(F)c2)n1,0,48*,0,-1,-1,-1
O=C(CC(=O)c1ccccc1O)c1ccc(F)cc1,0,27,2,2,0,11*
CC(C)(C)OC(=O)N[C@@H](COCc1ccccc1)C(=O)N[C@@H](CO)[C@H](O)[C@@H]1C[C@@H]1C(=O)NC1CCCCC1,1,-1,-2,0,-1,0
Cc1ccc(Nc2nc(NCCCN3CCOCC3)nc(N)c2[N+](=O)[O-])cc1,2,10,-1,0,-1,-1
Cc1ccc(-c2[nH]c3ccccc3c2SCCN)cc1,2,46,6.0*,1,1.2*,4
COC(=O)CCCCCCCC(=O)Nc1nnc(C(F)(F)F)s1,6.1*,8,-1,0,-1,-2
Nc1c(C(=O)c2cccs2)oc2ccccc12,1,49*,6.1*,1,0,7
Cc1cc(C)cc(N2CC(O)=C(c3nc4ccccc4c(=O)[nH]3)C2=N)c1,0,-8,1,0,-1,-4
SMILES,DAX1 inh-1,AHR act,hcDAF-12 act,DAX1 inh-2,ssDAF12 agonist,hgDAF12 agonist
O=C(NCCCn1ccnc1)c1cc2cc([N+](=O)[O-])ccc2oc1=O,4.2*,4,0,0,0,1
NC(CSC(c1ccccc1)(c1ccccc1)c1cccc2ccccc12)C(=O)O (stereo not drawn),4.5*,.,.,.,.,.
O=C(Nc1ncc2c(n1)-c1ccccc1CC2)C1CC1,1,76*,1,-1,-1,3
c1cc(-c2n[nH]c(-c3ccncc3)n2)ccn1,0,3,-2,0,-1,2
COC(=O)[C@]12CCCCC=C1N(Cc1ccc(Cl)cc1Cl)C(=O)[C@H](CC(=O)NCC1CCCCC1)C2,.,.,-1,0,-1,-1
CCCCNc1c(-c2cccc(-c3cc(C(C)=O)cs3)c2)nc2cc(C)ccn12,-4,55*,-3,-1,-2,-4
CCOC(=O)c1ccc(S(=O)(=O)NNc2ccc(C(F)(F)F)cn2)cc1,0,13,0,0,-1,6
CN=CC1=C(O)C(C(=O)OC)C(C)(C)CC1=O (stereo not drawn),4.3*,-2,-1,0,-1,1
CC(OC(=O)CNC(=O)C1CCCCC1)C(=O)NCc1ccccc1 (stereo not drawn),1,2,0,0,1.6*,-1
Cn1ccs/c1=N\C(=O)Nc1ccccc1,1,23,4,2,0,12*
CC(=O)Nc1ccc(NC(=O)CN(c2ccc([N+](=O)[O-])cc2)S(=O)(=O)c2ccccc2)cc1,1,2,-1,0,-2,-1
O=S(=O)(Nc1nc2ccccc2nc1N1CCc2ccccc2C1)c1ccc(Br)cc1,-1,24,22*,5.8*,2.4*,16*
C=CCSc1nnc(NC(=O)c2ccc3c(c2)OCCO3)s1,1,.,1,3.9*,-1,5
COc1cc(NC(=O)c2onc(C)c2Cl)cc(OC)c1OC,2,10,-1,-1,0,1
CCOC(=O)N/N=C/c1c(C)nn(-c2ccccc2Cl)c1Cl,2,31,4,1,-1,11*
CCN(C(=O)COC(=O)c1ccc(Sc2ncn[nH]2)c([N+](=O)[O-])c1)c1ccccc1C,.,.,0,0,0,-1
Cc1ccc(SC(=O)c2c([N+](=O)[O-])c(C)nn2C)cc1,4.5*,3,0,0,-1,-1
Cc1cccc(/C(N)=N/OC(=O)c2ccncc2)c1,1,.,3,9.4*,0,16*
COc1ccc(S(=O)(=O)N2CCN(C(=O)c3ccc(C)o3)CC2)cc1,0,1,0,0,-1,0
Cc1ccccc1C(=O)Nc1ccc2c(c1)C(=O)NC2=O,2,10,0,0,-1,3
COC(=O)c1ccccc1C(=O)N1CCCC(CNC(=O)c2ccc(F)cc2)C1 (stereo not drawn),0,3,2,0,0,-1
Cc1cc(C(=O)Nc2ccc(Br)cc2)cs1,1,30,5.6*,3.9*,0,9
CCCc1nc2c3ccccc3ccn2c1Cc1ccccc1OC,.,.,3,0,0,6
